Results as given in PubChem BioAssay (NCI).
Where “and” joins values, the source holds several entries; their conditions need not be identical. Equal entries are not always repeated. The panel holds about 83,000 compounds, 20% with a hit somewhere; the sample as a whole holds those more often.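 48-hour exposure, single concentration, 96-well plates; percent growth endpoint where 0 means no net growth. Active: below 10.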 Values without a mark were called inactive. Calls of active or inactive are those of the source.

These molecules were tested on MCF7 breast (assay: NCI-60 one-dose screen, 48 h (100 = growth as untreated, 0 = no growth, -100 = all killed)). Details: 10 µM.
Experimental: Growth inhibition of the MCF7 human tumor cell line is measured as a screen for anti-cancer activity. Cells are grown in 96 well plates and exposed to the test compound for 48 hours. Compounds are tested at a single concentration, which is 10^-5 M for most compounds. The reported endpoint is percent growth (GI% or GIPRCNT), where numbers from 0 - 100% represent growth inhibition, and numbers from -100% - 0 represent cell death. For example, a value of 40 represents 60% growth inhibition. A value of 0 means no net growth occurred over the course of the experiment. A value of -40 indicates 40% of cells at the beginning of the experiment died by the end of the experiment. A value of -100 means all cells are dead at the end of the experiment.
NCI-60 Human Tumor Cell Lines Screen was performed using the standard one-dose NCI protocol, which is described in more detail at https://dtp.cancer.gov/discovery_development/nci-60/default.htm.
Compounds with GIPRCNT values below 10 were considered active. Activity score was based on GIPRCNT using the following formula: […]
Score is 0 for GIPRCNT values of 100 or above, 50 for GIPRCNT values of 0, and 100 for GIPRCNT values of -100.

SMILES | growth [%]
Cc1cc(O)c2cc3c(O)c(O)ccc3cc2c1 | 139

Same assay, conditions: 10 µM unless noted

SMILES | growth
O=C(Nc1cccc(-n2ccc3c(NC(=O)c4ccccc4)nccc32)c1)c1ccc(Cl)c(Cl)c1 | -83.6% (active)
COc1cc(Cl)cc(-c2nn(C(=O)NCCN3CCOCC3)cc2-c2ccncc2)c1 | 28.1%
C[Si](C)(C)C(c1ccccc1)c1ccccc1 | 106%
Cc1ccc(C)c2c1SC1=NNC(Oc3ccc(Cl)cc3)=C(C#N)C(=N)N12 | 89.5%
Nc1c(C(=O)Nc2ccccc2)sc2nc3c(cc12)C(=O)CCC3 | 19.6%
COc1ccccc1CNCCCN1C(=O)c2ccc3c4c(ccc(c24)C1=O)C(=O)N(CCCCNCCCN)C3=O | -41.7% (active)
O=C1NN(C(=O)c2ccccc2)C(c2ccc(Cl)c(Cl)c2)=C/C1=C\c1ccccc1[N+](=O)[O-] | 8.91% [6.75 µM] (active)
CCN(CC)CCNC(=O)n1cc(-c2ccncc2)c(-c2cc(Cl)cc(OC)c2)n1 | 87.7%
COC(=O)[C@@H](Cc1c[nH]c2ccccc12)NC(=O)/C=C/c1ccccc1 | 19.6%
CCN(CC)Cc1cc(Nc2ccnc3ccc(OC)cc23)ccc1O | 22.9%
COc1ccc2[nH]cc(C3(c4c[nH]c5ccc(OC)cc45)C(=O)Nc4ccc(F)cc43)c2c1 | 66.2%
Cc1[nH]c2ccccc2c1C1=CC(=O)C=CC1=O | 55.3%
CC1OC(n2c3ccccc3c3c4c(c5c6ccccc6[nH]c5c32)C(=O)N(CCN[C@H]2CCC[C@@H]2N)C4=O)CC(O)C1O (stereo not given in full) | 6.49% (active)
Cc1c(C(=O)CCl)c(=O)n(-c2ccccc2)n1C | 38.2%
CCN(CC)c1ccc2c(cc1=O)[C@@H](NC(C)=O)CCc1cc(OC)c(OC)c(OC)c1-2 | 14.9%
CCOC(=O)Cn1c(-c2nonc2NC(=O)c2ccccc2F)nc2ccccc21 | 37%
COc1ccc(-c2nc3ccccc3n3cccc23)cc1 | 81.9%
CC1(C)CC(=O)c2cc3c(N)c(C(=O)Nc4ccc(Cl)cc4)sc3nc2C1 | 103%
CCOC(OCC)c1cnc2nc(NC(C)=O)[nH]c(=O)c2n1 | 96.4%

SMILES | growth
C/C(=N\Nc1ccc([N+](=O)[O-])cn1)c1ccc(N)cc1 | 85%
C(=Nc1ccc(-c2ccc(N=Cc3ccccc3)cc2)cc1)c1ccccc1 | 89.9%
CC(SC(C)C(=O)N/N=C/c1cccc(Cl)c1)C(=O)N/N=C\c1cccc(Cl)c1 (stereo not given) | 49.1%
CN1C(=O)N(C)C2C1NN=c1s/c(=C\c3ccsc3)c(=O)n12 (stereo not given) | 15.2%
CS(=O)(=O)c1ccc(C(=O)N/N=C/c2ccccc2O)cc1 | 22.5%
COc1ccc(-n2nc(C(=O)Nc3ccc(F)cc3)nc2-c2cc(OC)c(OC)c(OC)c2)cc1 | 91.8%
COc1cc(OC)c2sc(-c3ccc(-n4cncc4-c4ccc(OC)c(N)c4)cc3)nc2c1 | 67.3%
CC(=O)OC[C@H]1O[C@@H](n2c(=O)cc(N)[nH]c2=O)C(OC(C)=O)[C@@H]1OC(C)=O (stereo not given in full) | 94.9%
CC(C)N(C(=S)SSC(=S)N(C(C)C)C(C)C)C(C)C | 90.3%
C=C(C)[C@@H]1CC[C@]2(C(=O)NC(COC(=O)C(Cl)Cl)(COC(=O)C(Cl)Cl)COC(=O)C(Cl)Cl)CC[C@]3(C)[C@H](CC[C@@H]4[C@@]5(C)CC[C@H](OC(C)=O)C(C)(C)[C@@H]5CC[C@]43C)[C@@H]12 | 21.4%
CCOC(=O)Nc1ccc2nc(N3CCCCCC3)sc2c1 | 19.5%
COc1ccc(/C=C/c2nc(NCCCN(C)C)c3ccccc3n2)cc1 | -67% (active)
S=C(Cc1ccccc1)N1CCN(c2ccccc2Cl)CC1 | 110%
CN(C)c1ccc(C2(Cl)c3ccccc3N(C)c3ccccc32)cc1 | 50.4%
CC(C)(C)c1ccc(C(=O)Nc2sc3cc(O)ccc3c2C(N)=O)cc1 | 44%
CCOC(=O)N1C2CCC(C2)N1C(=O)OCC | 90.1%
COc1ccc2[nH]cc(C3(c4c[nH]c5ccc(OC)cc45)C(=O)Nc4ccc(Cl)cc43)c2c1 | 61.7%
O=S1(=O)NCCN1CCNc1nccc(-c2c(-c3cccc(O)c3)nc3sccn23)n1 | 103%
O=C(Nc1ccc(-n2ccc3c(NC(=O)c4ccccc4)nccc32)cc1)c1ccc(N2CCOCC2)c(C(F)(F)F)c1 | 23.2%

Same assay, conditions: 100 µM

SMILES | growth
Cc1cc(O)c2cc3c(O)c(O)ccc3cc2c1 | 4.83% (active) and -31.7% (active)
